The record followed here is PubChem BioAssay AID1347419 (Sanford-Burnham Center for Chemical Genomics, 2020).

Among all 99,000 compounds or so, about 820 (0.83%) were called active. Many of the other results were omitted from the sample, so actives are more common in it than they were. Values without a mark were called inactive.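 The calls were made as follows: active = Z-score of -3 or lower, scaled per plate to the spread of control and sample wells; inactive = z-score above -3.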

Protein-tyrosine kinase 2-beta (Homo sapiens), sequence (Q14289 whole entry, looked up): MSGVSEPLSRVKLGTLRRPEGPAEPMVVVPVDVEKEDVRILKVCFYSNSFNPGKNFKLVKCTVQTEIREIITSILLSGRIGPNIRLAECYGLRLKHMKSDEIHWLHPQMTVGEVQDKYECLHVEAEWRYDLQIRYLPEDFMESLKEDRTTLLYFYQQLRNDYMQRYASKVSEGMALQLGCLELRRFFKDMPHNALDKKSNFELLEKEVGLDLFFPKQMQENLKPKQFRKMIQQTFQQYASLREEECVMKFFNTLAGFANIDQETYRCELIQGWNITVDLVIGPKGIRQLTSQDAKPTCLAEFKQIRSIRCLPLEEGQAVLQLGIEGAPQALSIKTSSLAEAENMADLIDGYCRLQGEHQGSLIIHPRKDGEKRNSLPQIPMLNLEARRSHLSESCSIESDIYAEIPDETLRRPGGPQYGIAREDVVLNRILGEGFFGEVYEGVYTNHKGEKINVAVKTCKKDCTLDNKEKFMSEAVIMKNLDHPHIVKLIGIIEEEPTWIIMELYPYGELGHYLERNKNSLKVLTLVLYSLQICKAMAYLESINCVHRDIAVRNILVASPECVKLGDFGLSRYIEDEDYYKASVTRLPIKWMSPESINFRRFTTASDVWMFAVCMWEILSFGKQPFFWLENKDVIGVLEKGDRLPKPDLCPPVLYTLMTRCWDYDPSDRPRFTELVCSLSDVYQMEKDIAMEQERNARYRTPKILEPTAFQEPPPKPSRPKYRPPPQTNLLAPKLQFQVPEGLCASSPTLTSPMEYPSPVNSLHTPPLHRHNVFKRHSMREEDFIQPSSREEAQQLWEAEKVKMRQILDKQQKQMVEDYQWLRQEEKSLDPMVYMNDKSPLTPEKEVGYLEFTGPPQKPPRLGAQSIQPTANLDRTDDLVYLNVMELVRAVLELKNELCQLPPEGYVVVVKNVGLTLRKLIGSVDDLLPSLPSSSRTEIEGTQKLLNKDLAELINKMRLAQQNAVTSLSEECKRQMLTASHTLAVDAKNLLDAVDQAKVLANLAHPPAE

This test has as its target Protein-tyrosine kinase 2-beta (Homo sapiens) (UniProt Q14289). The experiment in a line: Pyk2 FERM oligomerization blockers – Q293 cells, FERM NanoBiT luminescence, HTS, primary screen (AID 1347419).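 Also: the deposit names both 25 µM and 10 µM; negative z-score means lost luminescence so less FERM oligomerization.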 Further details: dose or concentration left out as unconfirmed. As to conditions: hits give low values.
In the case of `CC(C)(C)C1C/C(=C/c2ccco2)C(=O)/C(=C/c2ccco2)C1` (stereo unspecified), the z-score is 0.6.
As for `COc1cc(C(=O)Nc2oc(-c3ccccc3)c(-c3ccccc3)c2C#N)cc(OC)c1OC`, the z-score was -3.42 (active).
`O=C(NCCc1ccccc1)C1CCN(S(=O)(=O)c2ccc(Br)s2)CC1`: the z-score is 0.91.
Consider `N#Cc1c(NC(=O)CCCN2C(=O)c3ccccc3C2=O)oc(-c2ccccc2)c1-c1ccccc1`, for which the z-score was -3.57 (active).
Turning to `Cc1ccc(S(=O)(=O)N(CC(=O)N/N=C/c2ccc(F)cc2)c2cccc3cccnc23)cc1`, the z-score is -0.75.
For the compound `Cc1cc(OCCN2CCCC2)cc(C(C)C)c1`, the z-score is 1.27.
Next, `CCCc1nc2ccccc2c(C(=O)OCC(=O)c2ccc3c(c2)NC(=O)CO3)c1CC`: -1.42; `O=C(Nc1ccccc1N1CCN(C(=O)c2ccccc2)CC1)c1ccc2c(c1)OCO2`: -3.44 (active); `COc1ccccc1NC(=O)C1=C(C)Nc2nc3ccccc3n2C1c1cccs1` (stereo unspecified): -0.65.
As for `O=c1c(Cl)c(NCc2ccc(F)cc2Cl)cnn1C12CC3CC(CC(C3)C1)C2`, the z-score is 0.24.
`Fc1ccccc1C(c1nnnn1Cc1ccc2c(c1)OCO2)N1CCN(Cc2ccccc2)CC1` (stereo unspecified): the z-score is -3.73 (active).
As for `CC(C)NC(=O)C(=O)NCCCOC(C)C`, the z-score is 0.05.
For the compound `COc1ccc(C(c2nnnn2C2CCCCC2)N2CCN(c3ccccc3F)CC2)cc1` (stereo unspecified), the z-score was -2.56.
Consider `CCCn1nc(NS(=O)(=O)c2ccccc2)c2cc3cc(C)ccc3nc21`, for which the z-score was -0.3.
Regarding `O=C(Nc1ccccc1)c1ccc2c(c1)OCO2`, the z-score was 1.34.
Next, `O=C(CSC(=S)N1CCOCC1)c1ccccc1`: 0.14.
For `CC(NC(=O)C(=O)NN=C1CCC(C(C)(C)C)CC1)c1ccccc1` (stereo unspecified), the z-score was -0.32.
For the compound `O=C(Cc1c[nH]c2ccccc12)N/N=C/c1cccc(F)c1`, the z-score is -0.81.
On to `COc1ccc(N(CC(=O)N/N=C/c2cccc3c2OCCO3)S(=O)(=O)c2ccc(NC(C)=O)cc2)cc1`, for which the z-score was -3.71 (active).
Then `Nc1ccc(-c2nnc(-c3ccc(-c4ccccc4)cc3)o2)cc1`, with -3.38 (active); and `CCOc1cccc(-c2nn3c(-c4ccccn4)nnc3s2)c1`, with -1.53; and `N#CC(C(N)=O)=C1CCC2(CC1)OCCCCO2`, with 0.83.
Consider `C=CCOC(=O)C1=C(C)NC(SCC(=O)OCC)=C(C#N)C1c1ccc(C)cc1` (stereo unspecified), for which the z-score was -1.05.
For the compound `Cc1ccc(C(=O)Nc2ccc3c(c2)OCO3)cc1S(=O)(=O)N1CCCCC1`, the z-score is -0.16.
Next, `Cc1ccc(C(=O)N2CC(=O)Nc3ccccc32)o1`: -0.11.
For `COc1ccc(C(=O)NNS(=O)(=O)c2ccc(C)cc2)cc1`, the z-score was -0.21.
Consider `Cc1cccc(-n2c(C)cc(/C=N\NC(=O)c3cccs3)c2C)c1`, for which the z-score was -0.91.
In the case of `Cc1ccc(NC(=O)CC2C(=O)N(Cc3ccccc3)C(=S)N2NC(=O)c2cccc(F)c2)c(C)c1` (stereo unspecified), the z-score was -1.13.
In the case of `CC(=C/c1ccccc1)/C=N/NC(=O)c1cc(C)oc1C`, the z-score was -0.05.
Consider `CCNC(=S)N1CCN(c2ncccn2)CC1`, for which the z-score was 0.25.
In the case of `CC(CNc1ccc([N+](=O)[O-])c2cccnc12)Nc1c([N+](=O)[O-])cc(C(F)(F)F)cc1[N+](=O)[O-]` (stereo unspecified), the z-score was -1.13.
Take `CCc1ccc(NC(=O)c2ccc(Cn3cc([N+](=O)[O-])cn3)cc2)cc1`: the z-score was -0.1.
Take `CC(C)OCCCNc1ncnc2c1[nH]c1ccc(F)cc12`: the z-score was -1.09.
With `O=C(Nc1ccc(-c2nnc(-c3ccccc3)o2)cc1)c1ccc(Br)o1`, the z-score is 0.72.
Then `NC(=O)CCC(NS(=O)(=O)c1ccc(Cl)cc1)C(=O)NCc1ccccc1Cl` (stereo unspecified), with -0.26; and `Cc1cc2c(c(=O)n1Cc1ccco1)C(c1ccccc1)C(C#N)=C(N)O2` (stereo unspecified), with 1.13.
Then `COc1ccc2[nH]cc(/C=C(/C#N)S(=O)(=O)c3ccccc3)c2c1`, with -3.31 (active); and `CCOC(=O)N/N=C/c1cn(Cc2ccccc2Cl)c2ccccc12`, with -1.11.
In the case of `CCCN1C2=C(C(=O)CCC2)C(c2ccc(O)c(Br)c2)C2=C1CCCC2=O`, the z-score was -3.69 (active).
As for `CC(C)Nc1nnc(SCC(=O)c2c[nH]c3ccccc23)s1`, the z-score is 0.14.
Consider `O=C(/C=C/c1ccccc1)c1ccoc1`, for which the z-score is 2.22.
Next, `Cc1ccc(OC(=O)c2cc3ccccc3o2)cc1`: 0.88; `CCOC(=O)c1c(-c2ccc(C)cc2C)csc1NC(=O)CSc1nnnn1C`: -3.44 (active).
As for `CC(=O)c1c(O)cc2n(c1=O)-c1ccc(Cl)cc1C2(C)C`, the z-score was -0.76.
With `CN1CCN(c2ccc(NC(=O)COc3ccc(Cl)cc3Cl)cc2)CC1`, the z-score is -0.4.
Turning to `Cn1c(=O)c2cn(-c3cccc4ccccc34)cc2n(C)c1=O`, the z-score is -3.24 (active).
For `Cc1nn(-c2ccccc2)c(C)c1/C=C/C(=O)OC(C)C(N)=O` (stereo unspecified), the z-score is 0.82.
For the compound `Cc1cccc(C(=O)c2cccc(C)c2)c1`, the z-score was 0.43.
Regarding `CCOc1ccc(/C=N/OCC(=O)NCc2cccs2)cc1`, the z-score is 0.26.
For `COc1ccc(/C=C/C(=O)Nc2ccc3c(c2)OCCO3)cc1OC`, the z-score was -0.25.
Then `COCCn1nnnc1C(c1ccccc1Cl)N1CCN(c2ccccc2OC)CC1` (stereo unspecified), with 0.11.
Next, `CC1(C)C/C(=C(/C#N)C(N)=O)CCO1`: -3.62 (active).
For `C=CCOC(=O)C1=C(C)NC(C)=C(C(=O)OCC=C)C1c1cccs1`, the z-score is -3.93 (active).
For the compound `COc1ccc(/C=N/N=C/c2c[nH]c(=O)c(C#N)c2Nc2ccccc2)cc1`, the z-score is 0.79.
Take `COc1ccc(-c2cc(C(F)(F)F)nc(SCC(=O)Nc3ccc4c(c3)OCO4)n2)cc1OC`: the z-score was -0.25.
For the compound `C=CCn1c(SCC(=O)Nc2nc3ccccc3s2)nnc1-c1ccccc1O`, the z-score is -3.16 (active).
For `CCCOc1ccc(Cn2ccnc2)cc1[N+](=O)[O-]`, the z-score was 1.5.
Next, `Cc1cccc(N2CCN(C(c3ccc(N(C)C)cc3)c3nnnn3C(C)(C)C)CC2)c1C` (stereo unspecified): 0.72.
In the case of `COc1ccc(S(=O)(=O)Nc2ccc(S(=O)(=O)N3CCCCC3)cc2)cc1OC`, the z-score was -1.09.
For the compound `COc1ccc(C2CC(=O)Nc3sc(=N)c4c(N)c(C#N)c(N)nc4c32)cc1OC` (stereo unspecified), the z-score is -1.89.
For the compound `COc1ccc(N(CC(=O)N/N=C/c2cccs2)S(=O)(=O)c2ccc(OC)c(OC)c2)cc1`, the z-score was -2.54.
